# High-throughput results (PubChem BioAssay)
# Sampled rows, rich in hits. Any-hit rate of the full collection: about 7.4%.
# NIH3T3 tox – Cytotoxic Profiling in NIH 3T3 Cell Line of Diverse Libraries Using Quantitative High-Throughput Screening | Potency, µM (titrated, usually from 96.7 µM), for the others: at the highest dose activity change, negative = cytotoxicity, actives largely listed as inhibitors | 4.3% of 94,000 active | NIH 3T3 viability, CellTiter-Glo ATP luminescence, 48-72 h; further: nearly all actives have a fitted effect of over 55% in size
#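 ATP-dependent luminescence (CellTiter-Glo) served as the viability signal for NIH 3T3 cells treated with compound for 48 or 72 hr at 37 °C.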
# HEK cytotox – Cytotoxic Profiling in HEK 293 Cell Line of Diverse Libraries Using Quantitative High-Throughput Screening; HEK 293 viability, ATP luminescence (CellTiter-Glo), 48-72 h; Potency, µM (series often up to 115 µM), for the others: at the highest dose activity change, negative = cytotoxicity, hits mostly inhibitors; 6.6% of 94,000 active; AID 1345083, 2018; further: nearly all actives have a fitted effect of over 60% in size
#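 250 HEK 293 cells/well; compound by pintool; incubated 48 or 72 hr at 37 degree Celsius; CellTiter-Glo added, 10 min RT, luminescence imaged.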
# SNCA expr inh – Primary qHTS assay for inhibitors of alpha-synuclein gene (SNCA) expression; HEK-293 SNCA-luciferase knock-in, luminescence, 24 h; Potency, µM (titrated, usually from 57.2 µM), inactives show at the top dose activity change, negative = inhibition, actives largely listed as inhibitors; 0.17% of 140,000 active;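 further: plate controls were DMSO cells for no effect and cell-free wells for full effect; nearly all actives have a fitted effect of over 45% in size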
# SNCA viab count – GF-AFC viability counterscreen for inhibitors of alpha-synuclein gene (SNCA) expression | HEK-293-SNCA-luc viability, GF-AFC fluorescence, 24 h | Potency, µM (top dose mostly 57.1 µM), for the others: at the top dose activity change, negative = cytotoxicity, most hits filed as cytotoxic | 0.12% of 150,000 active | AID 1671193, 2021;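 further: 0% = DMSO-treated cells and -100% = medium-only wells without cells; nearly all actives have a fitted effect of over 30% in size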
#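 Cytotoxicity counterscreen: after 24 h compound treatment of genome-edited SNCA-luciferase HEK-293 cells, live-cell protease substrate GF-AFC read by fluorescence after 30 min; activity scaled between DMSO (0%) and medium-only (-100%), curves Hill-fitted.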
# FLuc inh – Firefly luciferase inhibition profiling of diverse chemical library using quantitative high-throughput screening; Luciferin 4-monooxygenase (Photinus pyralis), P08659; purified P. pyralis luciferase, luminescence, biochemical; Potency, µM (series often up to 115 µM), usual class: inhibitors; 2.5% of 76,000 active; AID 1347043, 2019; further: nearly all actives have a fitted effect of over 65% in size
#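 Biochemical qHTS: compound (6-point titration) added to 10uM D-luciferin plus 10uM ATP in Tris acetate pH 7.5 buffer with Mg, Tween-20 and BSA, then purified enzyme at 10nM; light output imaged.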
# NPR1 antag – Natriuretic polypeptide receptor (hNpr1) antagonism - Primary qHTS; AID 1347048, 2019; Potency, µM (highest dose often 46.3 µM), for inactives: at the top dose activity change, negative = inhibition, usual class: inhibitors; 1.6% of 76,000 active; Atrial natriuretic peptide receptor 1 (Homo sapiens), P16066; HEK293 hNpr1 GloSensor cGMP, ANP-stimulated luminescence; calls by dose curve; further: nearly all actives have a fitted effect of over 60% in size
# Target sequence (P16066 whole entry, looked up): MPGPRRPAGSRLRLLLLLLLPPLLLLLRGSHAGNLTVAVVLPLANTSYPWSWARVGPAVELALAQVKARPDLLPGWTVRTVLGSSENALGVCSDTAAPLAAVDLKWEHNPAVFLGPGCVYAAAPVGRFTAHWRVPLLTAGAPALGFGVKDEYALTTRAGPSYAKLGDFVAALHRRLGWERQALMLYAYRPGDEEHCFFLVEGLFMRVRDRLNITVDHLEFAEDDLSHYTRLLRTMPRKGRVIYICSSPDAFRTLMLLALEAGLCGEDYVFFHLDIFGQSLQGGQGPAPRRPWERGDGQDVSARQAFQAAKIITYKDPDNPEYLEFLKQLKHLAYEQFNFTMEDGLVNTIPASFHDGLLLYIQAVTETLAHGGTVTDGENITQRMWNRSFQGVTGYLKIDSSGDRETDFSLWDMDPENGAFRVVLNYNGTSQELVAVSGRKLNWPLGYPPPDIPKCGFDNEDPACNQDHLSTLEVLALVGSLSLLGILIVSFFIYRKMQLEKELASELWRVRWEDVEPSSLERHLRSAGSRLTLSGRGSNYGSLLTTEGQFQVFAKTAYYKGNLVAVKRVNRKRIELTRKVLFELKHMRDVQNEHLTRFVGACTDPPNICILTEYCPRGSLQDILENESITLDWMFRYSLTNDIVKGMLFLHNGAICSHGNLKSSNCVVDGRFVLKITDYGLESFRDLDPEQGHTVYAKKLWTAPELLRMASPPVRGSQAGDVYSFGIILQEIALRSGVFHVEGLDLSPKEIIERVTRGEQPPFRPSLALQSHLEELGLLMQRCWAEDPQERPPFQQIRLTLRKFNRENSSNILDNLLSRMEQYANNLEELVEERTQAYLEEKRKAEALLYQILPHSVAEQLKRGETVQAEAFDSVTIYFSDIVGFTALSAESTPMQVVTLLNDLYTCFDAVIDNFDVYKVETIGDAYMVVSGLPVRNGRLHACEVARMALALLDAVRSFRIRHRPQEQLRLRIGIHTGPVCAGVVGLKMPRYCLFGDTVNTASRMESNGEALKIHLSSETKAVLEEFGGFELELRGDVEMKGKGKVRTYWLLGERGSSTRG
#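 HEK293 cells stably expressing human Npr1 and cGMP GloSensor pGS-40F, loaded 2 h with 2% GloSensor reagent, given compound 30 min at room temperature. Luminescence read before and 20 min after 0.1 nM hNppA.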
# * marks the source's active call; other numbers are inactive results; i = inactive; ? = inconclusive; . = no result given; [ ] = another dose, or the depositor's remark. Unless noted, the call rests on the fitted dose curve; in most records, active means well fitted curve in the direction sought with a large enough effect; inconclusive means small, poorly fitted or top-dose-only effect, or another doubt; inactive means no such curve, though single readings can be large; an effect the other way counts as inactive or inconclusive. Unless noted, on the % scale 0 is the no-effect control and ±100 the full control effect; potency means the concentration at half of the fitted maximal effect.
SMILES,NIH3T3 tox,HEK cytotox,SNCA expr inh,SNCA viab count,FLuc inh,NPR1 antag
Cc1onc(-c2ccccc2Cl)c1-c1nc(C2CCOC2)no1 (stereo not given),-29.9%,-25.8%,13.7%,9.4%,i,4.7%
COc1ccc(C2Cn3nnc(C(=O)N4CCC(C(=O)Nc5cc(C)cc(C)c5)CC4)c3CO2)cc1 (stereo not given),44.7µM*,35.5µM*,?,-1.8%,i,-0.1%
COc1cccc(-c2n[nH]c3c2CC(=O)N(CC2CCOCC2)C3)c1,?,-15.4%[172 µM],-10.0%[87.6 µM],-4.8%[87.6 µM],i,-2.2%[70.6 µM]
Nc1ncccc1CN1CCC(CO)(CN2CCCC2)CC1,-3.8%,-4.7%,0.6%,3.5%,i,2.6%
Cc1cccc(Cl)c1NC(=O)CN1C(=O)NC(c2ccc(Cl)cc2)C2=C1COC2=O (stereo not given),?,31.6µM*,-11.8%,3.9%,i,-12.6%
CSc1ccc(-c2cccc(C(=O)NCC(=O)N3CCC(c4ccccc4)CC3)c2)cc1,-46.3%,?,-12.8%,4.0%,.,.
COCCN1C(=O)CCC2(CNC(=O)c3cc(F)ccc3F)CCCC=C12 (stereo not given),-15.3%,-8.5%,-17.5%,0.6%,i,8.7%
CC1=C[C@@H](CNC(=O)CCCC(=O)O)[C@H](C(C)C)C[C@H]1Cc1nc2ccc(Cl)cc2[nH]1,-29.9%,-8.7%,2.4%,-7.4%,i,-0.3%
O=C(NC[C@H]1OC[C@@H](NC2CCCCC2)[C@@H]1O)c1ccc(F)cc1,-7.4%[138 µM],-12.1%[172 µM],-9.7%[87.6 µM],2.0%[87.6 µM],i,1.4%[70.6 µM]
COc1ccccc1C(=O)N1CCC(Oc2ccc(C(N)=O)cn2)CC1,-0.3%,-14.4%,27.3%,9.5%,i,-9.5%
Cc1cccc(-n2nnnc2S(C)(=O)=O)c1,.,.,?,22.4µM*,.,.
COc1cccc(-c2cn3cc(C(=O)NCc4cccnc4)nc3s2)c1,?,31.6µM*,141.8%,3.8%,.,.
OCCc1cnc2c(-c3nc(-c4cccnn4)no3)cnn2c1,-3.9%,-12.1%,11.5%,-29.4%,?,-1.6%
CCN1C(=O)CCc2cc(NC(=O)c3cccc(C#N)c3)ccc21,?,?,79.2%,-1.7%,?,5.7%
O=C1COc2ccc(-c3ccsc3)nc2CN1Cc1ccccc1F,?,100µM*,9.4%[87.6 µM],-6.9%[87.6 µM],i,1.2%[70.6 µM]
Cc1cc(CNC(=O)Cc2ccc(-n3cnnn3)cc2)c2[nH]c(C)c(C)c2c1,20µM*,?,-18.5%,-17.3%,i,-4.4%
Cc1nn(-c2ccc(C(F)(F)F)cc2)c(C)c1[C@@H]1C=C[C@@H](NC(=O)c2ccc(N(C)C)cc2)C1,?,?,15.4%,-3.2%,?,-14.2%
COc1ccccc1CC(=O)N1CCCN(CCc2ccccc2)c2ccccc21,?,39.8µM*,-6.7%,-9.2%,i,-10.9%
CC(C)(N)c1ccc(-c2nc3ccccc3nc2-c2ccccc2)cc1,.,.,?,-0.9%,.,.
CCn1cc(S(=O)(=O)N2CCC(N3C(=O)[C@H](OC)[C@@H]3c3ccncc3)CC2)cn1,i,-10.3%,19.4%,0.1%,i,1.6%
Cc1nc(-c2cccc(Cl)c2)n(CC(=O)Nc2ccc(F)cc2)c(=O)c1CCO,?,39.8µM*,?,-26.7%,i,-3.8%
CCCC1=Nc2cc(C(=O)NCCCN3CCCCC3CC)ccc2Sc2ccc(C)cc21 (stereo not given),7.08µM*,?,-23.6%,-21.8%,i,-17.7%
Fc1ccc(CN2CCNc3cnc(OCc4cccnc4)cc3C2)cc1F,?,?,?,-1.8%[87.6 µM],i,?
O=C1CCCN1CCCN1C(=O)[C@H]2CN(Cc3cccc(OC(F)(F)F)c3)C[C@H]2C1=O,-12.0%,-6.1%,-28.4%,-3.1%,i,4.8%
CNC(=O)C1CCN(c2nccc(Nc3ccccc3Cl)n2)CC1,?,?,18.9%[87.6 µM],-1.6%[12.5 µM],.,.
SMILES,NIH3T3 tox,HEK cytotox,SNCA expr inh,SNCA viab count,FLuc inh,NPR1 antag
CCc1ocnc1C(=O)N1CCC2(CCC(=O)N(CCc3cnc[nH]3)C2)CC1,-3.9%,-6.0%,2.7%,2.0%,i,-2.5%
Cc1ccc(-c2nc(C(=O)N3CCN(c4cc(C)ccc4C)CC3)no2)cc1,?,?,33.4%,11.0%,i,-14.5%
C=CCOc1c(OC)ccc2c1CN(CC1CC1)C(=O)CCN2CC(O)COc1ccc(OC)cc1 (stereo not given),?,39.8µM*,.,.,.,.
O=C(NCc1ccc(C(F)(F)F)cc1)C1CCN(C(=O)c2ccc(-c3cccs3)cc2)CC1,7.08µM*,31.6µM*,.,.,.,.
CSCC1OC(n2cnc3c(N)ncnc32)C(O)C1O (stereo not given),.,.,.,-11.0%,.,.
CC1(C(=O)NCc2ccncc2)CCCc2cnc(Nc3ccccc3F)nc21 (stereo not given),?,?,-26.3%[87.6 µM],-11.8%[87.6 µM],i,0.8%[70.6 µM]
CC(=O)c1cccc(NC(=O)CN2C(=O)NC3(CCC(C(C)(C)C)CC3)C2=O)c1 (stereo not given),39.8µM*,?,?,-0.3%,i,0.0%
CC(=O)[C@@H]1CC[C@]2(C(=O)O)CC[C@]3(C)C(CCC4[C@@]5(C)CC[C@H](O)C(C)(C)C5CC[C@]43C)C12 (stereo not given in full),.,.,.,-6.5%[23.9 µM],.,.
CN(C(=O)c1ccc(C(F)(F)F)cc1)C1CCCc2ccccc21 (stereo not given),50.1µM*,?,80.8%[87.6 µM],20.3%[87.6 µM],?,-2.3%[70.6 µM]
c1ccc(OCC2CN(Cc3ccc4[nH]ccc4c3)CC23CN(c2ccccc2)C3)cc1 (stereo not given),25.1µM*,28.2µM*,20µM*,?,i,?
